# According to PubChem BioAssay:
# Active and inactive are the calls of the source.
# Experiments:
# [1] = test system: PRMT1 (protein arginine N-methyltransferase 1); assay: PRMT1 binders on small-molecule microarrays, primary screen, biochemical, small-molecule microarray, 635 nm fluorescence (AID 1088); conditions: small-molecule microarray binding, higher = more signal;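 note: binding of Prmt1 protein to compounds spotted on small-molecule microarray slides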
# [2] = yeast growth modulation, basal conditions, primary screen, YJM789 clinical isolate, OD600, 24 h (AID 1089);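 note: growth of clinical yeast isolate S. cerevisiae YJM 789 seeded 1000 cells per well; test concentration not given here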; conditions: S. cerevisiae YJM789 growth, higher = more signal, called active from +8 up or from −8 down
# [3] = fission yeast growth modulation, primary screen, strain 972, OD600, 24 h, no modulator (AID 1090);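 note: basal condition with compound alone and no growth modifier present; test concentration not given here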; conditions: S. pombe 972 growth, higher = more signal, called active from +8 up or from −8 down
# [4] = S. cerevisiae growth modulation with rapamycin, primary screen, strain BY4716, OD600, 96 h (AID 1091); conditions: higher = more signal, called active from +8 up or from −8 down; note: test concentration not given here
# [5] = target: Torsin-1A-interacting protein 2 (Homo sapiens) (UniProt Q8NFQ8); assay: LULL1 binders on small-molecule microarray, primary screen, cell lysate, human LULL1 lysate, 635/667 nm fluorescence (AID 1092); conditions: hLULL1 lysate binding, 635 nm fluorescence, higher = more signal;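 note: probe is lysate of COS7 cells overexpressing human LULL1; score merges per-feature 667 nm fluorescence with signal-to-noise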
# [6] = E. coli growth modulation, two-sided OD650, primary screen, E. coli filamentation project, strain DRC41, 24 h (AID 1093); conditions: OD650, 24 h, higher = more signal, called active from +8 up or from −8 down;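 note: MC1000 strain lacking acrAB efflux and sulA so SOS filamentation is blocked; test concentration not given here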
# [7] = small-molecule microarray binders of probe aLefty2, primary screen, biochemical, biotinylated probe, 635/667 nm fluorescence (AID 1094); conditions: higher = more signal;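 note: score merges spot fluorescence near 667 nm with spot signal-to-noise ratio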
# [8] = test system: Noggin (protein binding on small-molecule microarray); assay: Noggin binders on small-molecule microarray, primary screen, biochemical, 635/667 nm fluorescence (AID 1095); conditions: 635 nm fluorescence, higher = more signal;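 note: score merges 667 nm feature fluorescence with signal to noise over triplicate slides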
# [9] = target: Neurogenic locus notch homolog protein 3 (Homo sapiens) (UniProt Q9UM47); assay: NOTCH3 binders on small-molecule microarray, primary screen, biochemical, 635/667 nm fluorescence (AID 1096); conditions: NOTCH3 binding, 635 nm fluorescence, higher = more signal
# [10] = small-molecule microarray binders of probe aEGFR, primary screen, biochemical, biotinylated probe, 635/667 nm fluorescence (AID 1097); conditions: higher = more signal;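 note: probe is a biotinylated anti-EGFR antibody binding compounds printed on slides; score combines fluorescence near 667 nm and signal to noise of each spot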
# Sequence of Torsin-1A-interacting protein 2 (Homo sapiens) (Q8NFQ8 whole entry, looked up): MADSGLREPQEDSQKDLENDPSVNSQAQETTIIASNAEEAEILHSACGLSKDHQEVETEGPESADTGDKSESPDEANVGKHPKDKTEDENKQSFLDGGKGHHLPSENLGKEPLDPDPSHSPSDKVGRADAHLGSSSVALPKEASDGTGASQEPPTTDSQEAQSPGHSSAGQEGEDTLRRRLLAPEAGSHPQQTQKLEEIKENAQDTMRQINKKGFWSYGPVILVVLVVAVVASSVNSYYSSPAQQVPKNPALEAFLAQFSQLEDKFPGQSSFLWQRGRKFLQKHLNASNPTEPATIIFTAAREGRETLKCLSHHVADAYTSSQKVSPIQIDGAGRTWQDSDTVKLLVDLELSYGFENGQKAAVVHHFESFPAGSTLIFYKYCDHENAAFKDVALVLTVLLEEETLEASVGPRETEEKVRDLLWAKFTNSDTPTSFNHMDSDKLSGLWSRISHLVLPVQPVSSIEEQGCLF
# Sequence of Neurogenic locus notch homolog protein 3 (Homo sapiens) (Q9UM47 whole entry, looked up): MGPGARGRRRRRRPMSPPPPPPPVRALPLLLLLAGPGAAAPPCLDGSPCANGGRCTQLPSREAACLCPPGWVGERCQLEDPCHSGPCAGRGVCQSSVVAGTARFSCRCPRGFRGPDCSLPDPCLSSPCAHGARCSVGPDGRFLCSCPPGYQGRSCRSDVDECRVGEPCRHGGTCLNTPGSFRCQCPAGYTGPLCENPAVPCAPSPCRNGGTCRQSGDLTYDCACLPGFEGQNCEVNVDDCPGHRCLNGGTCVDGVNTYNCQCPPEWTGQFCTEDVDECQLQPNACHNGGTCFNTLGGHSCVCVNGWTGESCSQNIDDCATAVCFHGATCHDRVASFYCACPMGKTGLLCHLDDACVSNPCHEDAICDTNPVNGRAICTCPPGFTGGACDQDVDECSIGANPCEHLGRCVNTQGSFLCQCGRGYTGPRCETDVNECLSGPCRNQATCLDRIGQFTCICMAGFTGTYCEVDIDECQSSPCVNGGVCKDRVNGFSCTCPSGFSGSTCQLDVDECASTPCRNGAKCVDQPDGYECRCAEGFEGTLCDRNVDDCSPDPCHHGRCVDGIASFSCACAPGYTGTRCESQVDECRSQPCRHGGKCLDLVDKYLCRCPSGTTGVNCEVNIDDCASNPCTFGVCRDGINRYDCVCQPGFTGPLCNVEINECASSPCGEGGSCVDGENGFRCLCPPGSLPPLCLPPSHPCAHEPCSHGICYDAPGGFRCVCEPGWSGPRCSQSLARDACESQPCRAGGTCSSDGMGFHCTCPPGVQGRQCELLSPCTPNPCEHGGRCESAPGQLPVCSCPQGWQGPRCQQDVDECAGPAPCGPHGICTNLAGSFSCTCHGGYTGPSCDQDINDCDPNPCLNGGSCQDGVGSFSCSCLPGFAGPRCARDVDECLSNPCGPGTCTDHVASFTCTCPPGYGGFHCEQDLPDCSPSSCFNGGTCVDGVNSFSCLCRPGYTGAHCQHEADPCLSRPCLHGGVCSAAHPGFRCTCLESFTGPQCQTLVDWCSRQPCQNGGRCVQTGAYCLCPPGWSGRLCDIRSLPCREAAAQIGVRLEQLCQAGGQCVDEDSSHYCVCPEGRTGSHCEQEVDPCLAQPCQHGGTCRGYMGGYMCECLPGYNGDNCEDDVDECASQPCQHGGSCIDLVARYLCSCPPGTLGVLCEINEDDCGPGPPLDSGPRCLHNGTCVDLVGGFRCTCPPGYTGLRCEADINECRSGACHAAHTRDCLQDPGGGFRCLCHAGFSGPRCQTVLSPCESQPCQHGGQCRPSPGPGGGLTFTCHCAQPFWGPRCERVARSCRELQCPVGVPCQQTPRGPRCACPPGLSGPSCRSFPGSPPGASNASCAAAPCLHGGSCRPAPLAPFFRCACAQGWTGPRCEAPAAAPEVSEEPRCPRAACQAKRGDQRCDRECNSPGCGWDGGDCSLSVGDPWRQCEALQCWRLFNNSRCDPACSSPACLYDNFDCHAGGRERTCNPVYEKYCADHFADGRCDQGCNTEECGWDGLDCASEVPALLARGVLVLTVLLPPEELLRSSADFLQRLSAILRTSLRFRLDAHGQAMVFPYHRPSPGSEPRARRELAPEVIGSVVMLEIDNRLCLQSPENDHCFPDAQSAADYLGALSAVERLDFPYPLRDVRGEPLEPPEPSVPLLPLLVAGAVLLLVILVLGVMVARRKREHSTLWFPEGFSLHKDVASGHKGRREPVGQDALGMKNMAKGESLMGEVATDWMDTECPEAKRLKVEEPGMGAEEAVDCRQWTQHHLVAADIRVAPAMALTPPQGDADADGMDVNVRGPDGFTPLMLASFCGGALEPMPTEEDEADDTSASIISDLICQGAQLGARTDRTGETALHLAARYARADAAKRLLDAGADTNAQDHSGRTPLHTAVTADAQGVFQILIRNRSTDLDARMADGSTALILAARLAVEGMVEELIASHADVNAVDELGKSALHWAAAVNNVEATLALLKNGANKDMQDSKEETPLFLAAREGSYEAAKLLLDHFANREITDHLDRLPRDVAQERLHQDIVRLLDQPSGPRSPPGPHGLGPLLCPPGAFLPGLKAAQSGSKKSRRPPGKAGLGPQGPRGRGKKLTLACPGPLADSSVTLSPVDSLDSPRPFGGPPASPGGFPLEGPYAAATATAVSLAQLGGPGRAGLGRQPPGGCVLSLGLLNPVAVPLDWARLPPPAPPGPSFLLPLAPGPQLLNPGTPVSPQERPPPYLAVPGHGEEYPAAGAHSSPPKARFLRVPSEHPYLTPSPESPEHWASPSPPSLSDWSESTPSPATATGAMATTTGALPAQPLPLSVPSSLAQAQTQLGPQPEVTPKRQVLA
SMILES,composite z-score [1],z-score [2],z-score [3],z-score [4],composite z-score [5],z-score [6],composite z-score [7],composite z-score [8],composite z-score [9],composite z-score [10]
CCOC(=O)C[C@H]1[C@H](OC(=O)c2ccc(C(=O)c3ccccc3)cc2)[C@@H](NC(=O)c2ccc3ccccc3c2)c2cc(OCCCO)ccc2N1C(=O)Cc1ccc(OC)cc1,0.789,-0.0229 (inactive),0.713 (inactive),0.118 (inactive),1.43,0.458 (inactive),0.0633,0.0199,0.479,-0.0688
C=CCOC(=O)[C@H]1[C@@H]2C(=O)O[C@@H](c3ccccc3)[C@@H](c3ccccc3)N2[C@@H](c2ccc(OCCOC(=O)[C@H]3C[C@H]4C(=O)N[C@@H](CCCCNC(C)=O)C(=O)N4[C@H]3c3cccc(OCCO)c3)cc2)[C@]12C(=O)Nc1ccccc12,1.55,0.17 (inactive),1.11 (inactive),2.59 (inactive),3.05,0.272 (inactive),-0.0865,0.664,0.879,-0.0996
C=C[C@H](CO[Si](CC)(CC)CC)N(Cc1ccc(OC(C)=O)c(OC)c1)S(=O)(=O)c1ccc(Br)cc1,0.87,-1.77 (inactive),-1.01 (inactive),0.196 (inactive),1.6,0.415 (inactive),0.476,-0.0715,-0.334,0.0819
COc1ccc([C@H]2OC[C@@H]3C[C@@H](Cc4ccccc4)C(=O)N32)cc1,0.758,-2.03 (inactive),-3.18 (inactive),4.07 (inactive),0.0239,-0.468 (inactive),-0.103,0.892,0.75,-0.0299
O=C1O[C@@H](c2ccccc2)[C@@H](c2ccccc2)N2[C@@H](c3ccccc3OCCO)[C@]3(C(=O)Nc4ccc(C#CC5=CCCCC5)cc43)[C@@H](C(=O)N3CCCCCCC3)[C@H]12,1.53,1.1 (inactive),-0.354 (inactive),2.02 (inactive),4.38,-0.641 (inactive),1.74,1.88,1.02,1.34
C=C(C)[C@@H]1CC=C(C(O)C2C=CC3C(=O)N(C)C(=O)C3N2Nc2ccccc2)CC1 (stereo not given in full),1.12,0.821 (inactive),-0.329 (inactive),1.92 (inactive),1.16,-1.03 (inactive),0.118,0.728,1.08,0.0044
Cc1ccc([C@@H]2C[C@@H](Sc3ccccc3)[C@H](C(=O)O)CN2S(=O)(=O)c2ccc(C)cc2)cc1,1.54,-0.337 (inactive),0.565 (inactive),-0.787 (inactive),3.53,-0.773 (inactive),0.141,0.339,1.08,0.0082
CC(=O)NCCCC[C@@H]1NC(=O)[C@H]2C[C@@H](C(=O)NCCCCCCNC(=O)CS)[C@@H](c3ccc(O)cc3)N2C1=O,1.15,1.2 (inactive),0.686 (inactive),0.983 (inactive),3.13,0.189 (inactive),0.0283,-0.773,-0.372,-0.258
O=C(N1CCCCC1)[C@]1(Cc2ccccc2)N=C(c2ccc(OCCCO)cc2)O[C@@H]1c1ccccc1,1.28,-0.425 (inactive),-1.52 (inactive),3.64 (inactive),2.84,-0.331 (inactive),0.18,-0.281,0.586,0.303
COC(=O)[C@@]1(Cc2ccc(OC)cc2)[C@H]2c3cc(C(=O)N(C)C)n(CCc4ccccn4)c3C[C@H]2CN1C(=O)c1ccccc1,-0.663,0.735 (inactive),1.55 (inactive),2.81 (inactive),2.5,-0.901 (inactive),1.09,-0.307,0.0532,0.865
C=C(CCCC)C(=O)CC[C@@H](OC(=O)c1ccccc1-c1ccccc1C(=O)O)c1ccc(OCCO)cc1,1.53,-0.848 (inactive),-1.57 (inactive),-1.2 (inactive),0.259,0.502 (inactive),-0.0272,0.931,0.462,-0.0767
COc1cccc(-c2cccc(=O)o2)c1,0.274,-1.24 (inactive),-3.46 (inactive),1.42 (inactive),-0.33,0.696 (inactive),0.716,0.335,-0.476,0.08
COCCOC(=O)N1C(=O)[C@@]2(c3cc(C#CCNC(N)=O)ccc31)[C@H](C(=O)Nc1nc3ccccc3s1)[C@H]1C(=O)O[C@H](c3ccccc3)[C@H](c3ccccc3)N1[C@@H]2c1ccc(OCCO)cc1,1.55,1.18 (inactive),0.409 (inactive),2.79 (inactive),1.61,-0.333 (inactive),0.711,0.88,1.06,-0.0354
C[N+](C)(C)CCCCNC(=O)[C@@H]1C[C@@H]2C(=O)N[C@@H](Cc3ccccc3)C(=O)N2[C@@H]1c1cccc(OCCO)c1,0.402,0.534 (inactive),-0.642 (inactive),-1.14 (inactive),1.42,1.07 (inactive),-0.0333,0.692,-0.0417,-0.169
COCCOC(=O)N1C(=O)[C@@]2(c3cc(C#CCC(C(=O)OC)C(=O)OC)ccc31)[C@H](c1ccccc1OCCO)N1[C@H](c3ccccc3)[C@H](c3ccccc3)OC(=O)[C@H]1[C@@H]2C(=O)N1CCN(c2ncccn2)CC1,1.54,2.01 (inactive),2.65 (inactive),7.01 (inactive),3.09,0.998 (inactive),-0.0557,1.28,1.08,0.032
COC(=O)[C@H](Cc1ccccc1)N1CC2=C[C@@H](C3CC3)n3c(=O)n(C)c(=O)n3[C@H]2[C@@H]1[C@@H](O)Cc1ccccc1,1.06,-0.973 (inactive),-1.15 (inactive),0.0538 (inactive),2.88,-0.89 (inactive),-0.136,1.15,1.02,0.142
COC(=O)[C@@]1(Cc2ccc(F)cc2)[C@H]2c3cc(C(=O)N(C)C)n(Cc4ccc(Cl)c(C(F)(F)F)c4)c3C[C@H]2CN1C(=O)c1ccccc1,1.31,0.44 (inactive),1.29 (inactive),1.69 (inactive),3.62,-0.824 (inactive),0.395,-0.602,1.02,0.231
CCOC(=O)C[C@H]1[C@H](OC(=O)c2ccccc2-c2ccccc2)[C@@H](NC(=O)CC(C)C)c2cc(OCCCO)ccc2N1C(=O)Cc1ccc(OC)cc1,0.395,-0.454 (inactive),0.109 (inactive),0.146 (inactive),0.472,-0.853 (inactive),-0.103,0.356,-0.23,-0.111
C=CC[C@@]12N=C(c3ccc(OCCCO)cc3)O[C@@H]1c1ccccc1N(C)C2=O,1.55,0.501 (inactive),-5.65 (inactive),0.432 (inactive),2.93,0.671 (inactive),0.246,1.75,0.997,0.0499
COC(=O)[C@@]1(Cc2ccc(OC)cc2)[C@H]2c3cc(C(=O)N4CCCC4)n(Cc4ccc(O)c(OC)c4)c3C[C@H]2CN1C(=O)c1ccccc1,-0.356,0.972 (inactive),1.19 (inactive),1.18 (inactive),3.39,-0.456 (inactive),0.531,-0.194,0.6,0.805
C[N+](C)(C)CCCCNC(=O)[C@H]1C[C@H]2C(=O)N3CCC[C@H]3C(=O)N2[C@H]1c1cccc(OCCO)c1,0.0394,0.573 (inactive),-0.0177 (inactive),-1.09 (inactive),0.889,0.51 (inactive),0.0459,1.52,0.0378,-0.185
O=C1C[C@@](C(=O)NC2CC2)(c2ccc([N+](=O)[O-])cc2)[C@@H](c2ccc(CO)cc2I)N1C1CCCCC1,1.53,-0.457 (inactive),-0.173 (inactive),1.45 (inactive),2.82,0.233 (inactive),-0.05,1.25,1.07,-0.0828
O=C1O[C@@H](c2ccccc2)[C@@H](c2ccccc2)N2[C@@H](c3ccccc3OCCO)[C@]3(C(=O)Nc4ccccc43)[C@@H](C(=O)Nc3nc4ccccc4s3)[C@H]12,1.53,1.13 (inactive),-0.205 (inactive),2.85 (inactive),3.22,1.26 (inactive),-0.215,1.53,1.04,0.148
C=C(COC)C(=O)CC[C@@H](OC(C)=O)c1ccc(CO)o1,1.43,-1.22 (inactive),-0.198 (inactive),-0.22 (inactive),-0.0809,0.433 (inactive),-0.117,1.11,0.612,-0.0463
C=C(CCCC)/C(=C/C[C@@H](OC(C)=O)c1ccc(OCCO)cc1)c1cnc2ccccc2c1,1.56,0.273 (inactive),-1.44 (inactive),-0.245 (inactive),2.01,0.796 (inactive),-0.132,0.542,0.857,0.0507
CN(C)CCCCCCNC(=O)[C@H]1C[C@H]2C(=O)N3CCC[C@H]3C(=O)N2[C@H]1c1ccc(O)cc1,1.53,-0.389 (inactive),-1.4 (inactive),0.24 (inactive),2.9,1.95 (inactive),0.172,1.74,1.07,0.475
O=C1O[C@H](c2ccccc2)[C@H](c2ccccc2)N2[C@H]1[C@@H](C(=O)N1CCCCCCC1)[C@]1(C(=O)Nc3ccc(C#CC4=CCCCC4)cc31)[C@H]2c1ccc(OCCO)cc1,1.53,0.42 (inactive),-2.08 (inactive),2.79 (inactive),3.7,2.64 (inactive),1.72,1.72,1.02,1.07
CC(C)C(O)C1C=CC2C(=O)N(c3ccccc3)C(=O)C2N1Nc1ccc([N+](=O)[O-])cc1 (stereo not given),0.118,0.307 (inactive),0.815 (inactive),0.834 (inactive),2.89,0.171 (inactive),0.0827,-0.0213,0.614,0.117
